# According to the supplement of paper PMC9135407:
# Values joined by “and” are separate entries in the source; they are usually repeats but may differ in a detail not shown here. Equal values may be shown once. Where a name gives a salt, the structure may show the parent alone. The campaign covered roughly 5,800 compounds. About 620 (11%) showed activity. The list comes from a sample in which actives are over-represented; it also holds similar structures and randomly drawn compounds. Unmarked numbers belong to inactive results.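 How the source made its calls: active = score above a cut-off or among the top three wells of a plate; in these data no inactive exceeds 0.85.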
# System: primary human hepatic stellate cells (donor 1)
# Experiment: scaled lipid accumulation score (0 = DMSO-like, 1 = nortriptyline-like); higher = stronger HSC inactivation (lipid re-accumulation), active = hit call of the paper
# Conditions: 48 h
# Experimental: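 Primary lipid accumulation screen in primary human hepatic stellate cell myofibroblasts (donor 1, passage 8) in 384-well plates. 100 nL of library compound was pin-transferred into 30 µL medium in duplicate, and cells were treated for 48 h. The 'Scaled' score combines distance from plate baseline, toxicity and reproducibility penalties, and is normalised to nortriptyline (positive) and DMSO (negative) controls on each plate. A hit is defined as scaled >0.85 or among the top 3 wells per plate.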
# [1] = library stock concentration: 3.33 mM
# [2] = library stock concentration: 10 mM
# [3] = library stock concentration: 1 mM
# [4] = library stock concentration: 400 uM
# [5] = library stock concentration: 2 mM
compound,measurement,setting,value
NC(=O)c1cc[n+](CC2=C(C(=O)[O-])N3C(=O)[C@@H](NC(=O)Cc4cccs4)[C@H]3SC2)cc1 [Cefalonium],scaled lipid accumulation score,,≤ 0
O=NN(CCCl)C(=O)NC1CCCCC1 [Lomustine],scaled lipid accumulation score,[1],0.044
same,scaled lipid accumulation score,library stock concentration: 8.6 mM,0.014
same,scaled lipid accumulation score,[2],≤ 0
CN1[C@@H]2CC[C@H]1C[C@@H](OC(=O)C(O)c1ccccc1)C2 (mixture of isomers) [DL-Homatropine hydrobromide],scaled lipid accumulation score,[2],0.242
CN1CCC(OC(c2ccccc2)c2ccccc2)CC1 [Diphenylpyraline hydrochloride],scaled lipid accumulation score,,0.332
same,scaled lipid accumulation score,library stock concentration: 6.3 mM,0.256
same,scaled lipid accumulation score,[2],0.235
CN1C2CCC1CC(OC(=O)C(O)c1ccccc1)C2 (stereo unspecified) [Homatropine bromide],scaled lipid accumulation score,[2],≤ 0
CN1C2CCC1CC(OC(c1ccccc1)c1ccccc1)C2.CS(=O)(=O)O (stereo unspecified) [Benztropine mesylate],scaled lipid accumulation score,[2],1.05 (active)
CN1C2CCC1CC(OC(=O)C(O)c1ccccc1)C2 (stereo unspecified) [Homatropine Bromide],scaled lipid accumulation score,[1],≤ 0
same,scaled lipid accumulation score,[2],≤ -0.001
CN1[C@@H]2CC[C@H]1C[C@@H](OC(c1ccccc1)c1ccccc1)C2 [Benztropine],scaled lipid accumulation score,library stock concentration: 4.9 mM,0.193
same,scaled lipid accumulation score,[2],0.38
C1[C@@H](N(C)[C@@H]2C1)C[C@@H](OC(c3ccccc3)c4ccccc4)C2.CS(O)(=O)=O (stereo partly specified) [Benztropine mesylate],scaled lipid accumulation score,[2],0.873 (active)
CN1[C@@H]2CC[C@H]1C[C@@H](OC(c1ccccc1)c1ccccc1)C2 [Cogentin Mesylate],scaled lipid accumulation score,[2],0.598
CN1[C@@H]2CC[C@H]1C[C@@H](OC(c1ccccc1)c1ccccc1)C2 [Benztropine mesylate],scaled lipid accumulation score,[1],0.003
"CN1[C@@H]2CC[C@H]1C[C@@H](OC(=O)C(O)c1ccccc1)C2 (mixture of isomers) [Homatropine hydrobromide (R,S)]",scaled lipid accumulation score,,0.043
CCOC(=O)Nc1cc(-c2ccc(C)c(NS(C)(=O)=O)c2)nn2c(C)nnc12 [Bromosporine],scaled lipid accumulation score,[1],0.166
same,scaled lipid accumulation score,[2],0.621
CCCCCCCCCCCCCCCCOC[C@H](CO)OC(C)=O [Hexadecyl Acetyl Glycerol],scaled lipid accumulation score,[3],≤ 0
CNC(=O)c1ccccc1Nc1nc(Nc2ccc(N3CCOCC3)cc2OC)ncc1Cl,scaled lipid accumulation score,library stock concentration: 80 uM,≤ -0.016
same,scaled lipid accumulation score,[4],≤ -0.016
same,scaled lipid accumulation score,[5],≤ -0.016
same,scaled lipid accumulation score,[1],≤ 0
same,scaled lipid accumulation score,[2],≤ 0 and ≤ -0.016
CNC(=O)c1c(F)cccc1Nc1nc(Nc2cc3c(cc2OC)CCN3C(=O)CN(C)C)nc2[nH]ccc12 [listing 1 of 2 here],scaled lipid accumulation score,[1],0.98 (active)
CNC(=O)c1c(F)cccc1Nc1nc(Nc2cc3c(cc2OC)CCN3C(=O)CN(C)C)nc2[nH]ccc12 [listing 2 of 2 here],scaled lipid accumulation score,[2],0.776
O=C(c1ccc2c(c1)OCCO2)N1CCCCC1,scaled lipid accumulation score,[2],≤ -0.07
COC(=O)C1=CC[C@@]23CC[C@@H]([C@@](C)(/C=C/C=C(\C)C(=O)O)OC2=O)[C@@]3(OC(C)=O)CC1 [Pseudolaric Acid B],scaled lipid accumulation score,[3],≤ 0
CCCC[C@H](C)C[C@H](O)/C=C/[C@H]1[C@H](O)CC(=O)[C@@H]1CCCCC(CC(=O)O)OC (stereo partly specified) [3-methoxy Limaprost],scaled lipid accumulation score,[3],0.012
"CCCCCC(=O)OC[C@H](CO)OC(=O)CCCCC [1,2-Dihexanoyl-sn-glycerol]",scaled lipid accumulation score,[3],0.007
CC(C)(C=O)Cc1cc(C(C)(C)C)c(O)c(C(C)(C)C)c1,scaled lipid accumulation score,[2],0.21 and ≤ -0.006
CC(C)(CO)Cc1cc(C(C)(C)C)c(O)c(C(C)(C)C)c1 [listing 1 of 2 here],scaled lipid accumulation score,[2],0.139
CC(C)(CO)Cc1cc(C(C)(C)C)c(O)c(C(C)(C)C)c1 [listing 2 of 2 here],scaled lipid accumulation score,[2],0.861 (active)
N.N.O=C([O-])C[O-].[Pt+2] [Nedaplatin],scaled lipid accumulation score,library stock concentration: 6.6 mM,0.028
CC(C)[C@@H](O)CC[C@@H](C)[C@H]1CC[C@H]2[C@@H]3CC=C4C[C@@H](O)CC[C@]4(C)[C@H]3CC[C@]12C [24(S)-hydroxycholesterol],scaled lipid accumulation score,library stock concentration: 12.4 mM,0.006
CN(C)Cc1ccc(-c2nc3cccc4c3n2CCNC4=O)cc1,scaled lipid accumulation score,[1],0.037
same,scaled lipid accumulation score,[2],0.491
COc1ccc([C@@H]2CC(=O)c3c(O)cc(O[C@@H]4O[C@H](CO)[C@@H](O)[C@H](O)[C@H]4O[C@@H]4O[C@@H](C)[C@H](O)[C@@H](O)[C@H]4O)cc3O2)cc1O [Neohesperidin],scaled lipid accumulation score,[1],≤ 0
same,scaled lipid accumulation score,[2],0.039
C[C@H](NC(=O)C(C#N)=Cc1cccc(Br)n1)c1ccccc1,scaled lipid accumulation score,[1],1.05 (active)
C[C@H](NC(=O)/C(C#N)=C/c1cccc(Br)n1)c1ccccc1,scaled lipid accumulation score,[2],0.586
CCC[C@H](NC(=O)/C(C#N)=C/c1cccc(Br)n1)c1ccccc1 [Degrasyn (WP1130)],scaled lipid accumulation score,[1],0.369
same,scaled lipid accumulation score,[2],0.703
CC(=O)OCOC(=O)CN(CC(=O)OCOC(C)=O)c1ccccc1OCCOc1ccccc1N(CC(=O)OCOC(C)=O)CC(=O)OCOC(C)=O,scaled lipid accumulation score,[1],≤ -0.009
same,scaled lipid accumulation score,[2],0.697
CC(C)C[C@H](NC(=O)[C@H]1O[C@@H]1C(=O)O)C(=O)NCCCCN=C(N)N,scaled lipid accumulation score,[1],0.177
same,scaled lipid accumulation score,[2],≤ 0 and ≤ -0.07
C=C[C@]1(C)C[C@@H](OC(=O)CSC(C)(C)CNC(=O)[C@H](N)C(C)C)[C@]2(C)[C@H](C)CC[C@]3(CCC(=O)[C@H]32)[C@@H](C)[C@@H]1O [Valnemulin HCl],scaled lipid accumulation score,[1],≤ 0
same,scaled lipid accumulation score,[2],0.491
C=C[C@]1(C)C[C@@H](OC(=O)CS[C@@H]2C[C@H]3CC[C@@H](C2)N3C)[C@]2(C)[C@H](C)CC[C@]3(CCC(=O)[C@H]32)[C@@H](C)[C@@H]1O [Retapamulin],scaled lipid accumulation score,[1],0.412
C=C[C@@]1(C)C[C@@H](OC(=O)CS[C@@H]2C[C@H]3CC[C@@H](C2)N3C)[C@@]2(C)[C@@H]3C(=O)CC[C@@]3(CC[C@@H]2C)[C@@H](C)[C@@H]1O [Retapamulin],scaled lipid accumulation score,[2],0.947 (active)
Clc1ccc(C(c2ccc(Cl)cc2)[n+]2ccn(CC(OCc3ccc(Cl)cc3Cl)c3ccc(Cl)cc3Cl)c2)cc1 (stereo unspecified) [Calmidazolium chloride],scaled lipid accumulation score,[2],0.037
O=C(O)CCC(=O)O.O=C(O[C@H]1CN2CCC1CC2)N1CCc2ccccc2[C@@H]1c1ccccc1 [Solifenacin succinate],scaled lipid accumulation score,[2],1.3 (active)
O=C(O[C@H]1CN2CCC1CC2)N1CCc2ccccc2[C@@H]1c1ccccc1,scaled lipid accumulation score,[2],0.352
O=C(NCc1ccc(Cl)c(Cl)c1)O[C@H]1CCc2ccccc21,scaled lipid accumulation score,[3],0.061
O=C(O[C@H]1CN2CCC1CC2)N1CCc2ccccc2[C@@H]1c1ccccc1 [Solifenacin succinate],scaled lipid accumulation score,[1],0.293
CC/C=C\C/C=C\C/C=C\CCCCCCCC(=O)O [Linolenic acid (18:3 n-3)],scaled lipid accumulation score,[3],≤ -0.021
CC/C=C\C/C=C\C/C=C\CCCCCCCC(=O)O [.alpha.-Linolenic Acid],scaled lipid accumulation score,[3],0.009
CC(=O)O[C@H]1Cc2ccccc2N(C(N)=O)c2ccccc21,scaled lipid accumulation score,[2],≤ 0
CCCC[P+](CCCC)(CCCC)Cc1ccc(NC(=O)C(Cc2ccc3ccccc3c2)NC(=NC2CCCCC2)NC2CCCCC2)cc1 (stereo unspecified),scaled lipid accumulation score,[2],0.797
CNCc1ccc(-c2cc(-c3nc(-c4ccc(S(=O)(=O)C(C)C)cc4)cnc3N)on2)cc1 [listing 1 of 2 here],scaled lipid accumulation score,[1],1.12 (active)
CNCc1ccc(-c2cc(-c3nc(-c4ccc(S(=O)(=O)C(C)C)cc4)cnc3N)on2)cc1 [listing 2 of 2 here],scaled lipid accumulation score,[2],0.254
CCCCCCCC/C=C\CCCCCCCC(=O)OCC [Oleic Acid ethyl ester],scaled lipid accumulation score,[3],0.015
O=C(CO)N1CCC(c2n[nH]c(-c3ccc(Cl)cc3)c2-c2ccncn2)CC1,scaled lipid accumulation score,[4],≤ -0.005
same,scaled lipid accumulation score,[5],≤ -0.005
same,scaled lipid accumulation score,[2],≤ -0.005
Cl.O[C@H](CNC[C@@H](O)[C@H]1CCc2cc(F)ccc2O1)[C@@H]1CCc2cc(F)ccc2O1 [Nebivolol hydrochloride],scaled lipid accumulation score,[2],0.861 (active)
OC(CNCC(O)C1CCc2cc(F)ccc2O1)C1CCc2cc(F)ccc2O1 (stereo unspecified) [Nebivolol],scaled lipid accumulation score,[1],0.769
same,scaled lipid accumulation score,[2],≤ 0
CCCCCC(=O)/C=C/[C@@H]1[C@H](C/C=C\CCCC(=O)O)[C@H](O)C[C@H]1O [8-iso-15-keto Prostaglandin F2.beta.],scaled lipid accumulation score,[3],≤ 0
COC(=O)c1ccc(O)c2nc3c(C=O)c(O)cc(O)c3nc12 [Lomofungin],scaled lipid accumulation score,library stock concentration: 6.4 mM,≤ -0.006
Cn1cc(C(=O)OCC2CCN(CCNS(C)(=O)=O)CC2)c2ccccc21 [listing 1 of 2 here],scaled lipid accumulation score,[2],0.41
COc1[nH]c2ccc(F)cc2c1C(=O)OCC1CCN(CCNS(C)(=O)=O)CC1.NS(=O)(=O)O,scaled lipid accumulation score,[2],0.298
Cn1cc(C(=O)OCC2CCN(CCNS(C)(=O)=O)CC2)c2ccccc21 [listing 2 of 2 here],scaled lipid accumulation score,[2],0.925 (active)
C/C=C1\[C@H]2C=C(C)C[C@]1(N)c1ccc(=O)[nH]c1C2 [(-)-Huperzine A],scaled lipid accumulation score,library stock concentration: 20.6 mM,0.185
C/C=C1\[C@H]2C=C(C)C[C@]1(N)c1ccc(=O)[nH]c1C2,scaled lipid accumulation score,[2],≤ 0
CC(C)(C)C(=O)Nc1ccccc1 [N-Pivaloylaniline],scaled lipid accumulation score,[3],0.066
CC(C)=CCC/C(C)=C/CC/C(C)=C/CC[C@]1(C)CCc2cc(O)cc(C)c2O1 [.delta.-Tocotrienol],scaled lipid accumulation score,[3],≤ 0
CC(C)[C@@H]1NC(=O)[C@H](Cc2ccccc2)NC(=O)[C@@H](CC(=O)O)NC(=O)CNC(=O)[C@H](CCCN=C(N)N)NC1=O [Cyclo [Arg-Gly-Asp-D-Phe-Val]],scaled lipid accumulation score,library stock concentration: 8.7 mM,≤ -0.003
